Assay results reported in PubChem BioAssay (Tox21).
Several values for one entry are separate records, joined by “and”; a condition that tells them apart may be missing. Equal values may be shown once. Inconclusive results are not listed. Entries that show only a call come without a potency. Activity calls are given as the source filed them. Calls follow the shape of the full dose curve.

Experiment: qHTS assay to identify small molecule agonists of H2AX - cell viability counter screen (AID 1224847); also: nearly all actives have a fitted effect of over 30% in size
Settings: CHO-K1 viability, CellTiter-Glo luminescence, 3 h; series mostly up to 154 µM
From the text: National Center for Advancing Translational Sciences [NCATS]
NIH Chemical Genomics Center [NCGC]
U.S. Environmental Protection Agency [EPA]
National Institutes of Environmental Health Sciences [NIEHS]
National Toxicology Program [NTP]
U.S. Food and Drug Administration [FDA]
HTRF phospho-H2AX (Ser139) assay (Cisbio Bioassays, US) enables the quantitative detection of the histone variant H2AX when phosphorylated on serine 139. When double-stranded DNA breaks, either by ionizing radiation or endogenous physiological processes, H2AX becomes phosphorylated at Ser139. This phospho-Ser139 serves as a sensitive biomarker for the detection of such breaks, localizing the site of DNA repair. So, HTRF phospho-H2AX Ser139 is a pertinent assay to study genome stability, the cell cycle, DNA repair, and it serves as a biomarker for cancer, and to understand aging. Wild type CHO-K1 cells were used to identify the inducers of Phospho-H2AX Ser 139 from the Tox21 compound collections. Also cytotoxicity of the Tox21 10K compound library against the CHO-K1 cell line was tested by measuring the cell viability using CellTiter-Glo assay (Promega, Madison, WI).
Tox21 Assay Protocol Summary:
The CHO-K1 cells suspended in culture medium containing 10% FBS were dispensed at 1000 cells/ 3 ul/well in 1536-well white wall/solid bottom plates (Greiner Bio-One North America, NC) using a Multidrop Combi (Thermo Fisher Scientific Inc., Waltham, MA). After the assay plates were incubated at 37C overnight, 23 nl of compounds at 15 concentrations (from 5-48 columns) or positive control (from 1 to 4 columns) were transferred to the assay plates using a Pintool station (Wako, San Diego, CA) into each well resulting in a final DMSO concentration of 0.76%. After 3hr incubation at 37C, 3 uL/well CellTiter-Glo luminescent cell viability reagent (Promega Corporation, Madison, WI) was added using a Flying Reagent Dispenser (FRD) (Aurora Discovery, CA). After incubation at room temperature for 30 min, the luminescence intensity was read using a ViewLux plate reader (PerkinElmer, Waltham, MA).
Potency is read from the fitted curve at half-maximal effect.

SMILES	Potency
O=Cc1ccccc1	inactive
CC(C)=CC1C(C(=O)OC(C#N)c2cccc(Oc3ccccc3)c2)C1(C)C (stereo not given)	inactive
O=C(N[C@H]1N=C(c2ccccc2F)c2cccc3c2N(CC3)C1=O)c1cc2ccccc2[nH]1	inactive
C[N+]1(C)[C@@H]2CC[C@H]1CC(OC(=O)C(CO)c1ccccc1)C2 (stereo not given in full)	inactive
CCCCON=O	inactive
CCCCCON=O	inactive
S=C=NCCc1ccccc1	inactive
NC1CCC(CC2CCC(N)CC2)CC1 (stereo not given)	inactive
[Cl][Hg][c]1ccccc1	7.13 µM (active)
CNC(=O)CSP(=O)(OC)OC	inactive
CCC(C)c1cccc(C(C)CC)c1O (stereo not given)	35.7 µM (active)
C#CC1(O)CCCCC1	inactive
CN1C(=O)[C@@H](NC(=O)c2cc3ccccc3[nH]2)N=C(c2ccccc2)c2ccccc21	inactive
Cc1ccn2nc(S(=O)(=O)Nc3c(F)cccc3F)nc2n1	inactive
CN1[C@@H]2CC[C@H]1CC(O)C2 (stereo not given in full)	inactive
Cc1ccc(C)c2ccccc12	inactive
[O]=[Cr](=[O])([OH])[O][Cr](=[O])(=[O])[OH]	90.6 µM (active)
CN	inactive
[O]=[Cr][O][Cr]=[O]	inactive
Clc1ccc(C2(Cn3cncn3)OCCO2)c(Cl)c1	inactive

SMILES	Potency
Nc1nc(N)nc(Cl)n1	inactive
O=C(NC(=O)c1ccccc1Cl)Nc1ccc(OC(F)(F)F)cc1	inactive
Oc1ccc([C@H]2CNCc3c2ccc(O)c3O)cc1O	inactive
CC(=O)[O-].CC(=O)[O-].CC(=O)[O-].[Cr+3]	inactive
CN(C)C(=S)SSC(=S)N(C)C	49.8 µM (active) and 89.8 µM (active) and 49.2 µM (active)
O=c1c2ccccc2c(=O)c2c1cc(Cl)c1[nH]c3c([nH]c12)c(Cl)cc1c(=O)c2ccccc2c(=O)c13	inactive
O=[N+]([O-])c1cccc2cccc([N+](=O)[O-])c12	inactive
C=C(C)C(=O)[O][Sn]([CH2]CCC)([CH2]CCC)[CH2]CCC	0.713 µM (active)
NC(=O)C(Cl)Cl	inactive
CCN(CC)C(=S)S	inactive
Nc1nc(N)c(N)c(N)n1	inactive
COc1ccc2c3c1O[C@H]1[C@H](O)CC[C@H]4[C@@H](C2)N(C)CC[C@@]341	inactive
COC(=O)/C=C(\C)OP(=O)(OC)OC	inactive
c1cc[n+]2c(c1)-c1cccc[n+]1CC2	inactive
CCOP(=O)(OCC)Oc1nc(Cl)c(Cl)cc1Cl	inactive
CCCCCCCCCCCCCCn1cc[n+](C)c1	12.7 µM (active) and 22.3 µM (active)
CCN(CC)Cc1nccn1-c1ccc([N+](=O)[O-])cc1C(=O)c1ccccc1Cl	inactive
[C-]1=CC=CC1.[Cl][Zr+2][Cl].c1cc[cH-]c1	inactive
CO/N=C(\C(=O)OC)c1ccccc1CO/N=C(\C)c1cccc(C(F)(F)F)c1	2.01 µM (active)
CCOC(=O)CCN(SN(C)C(=O)Oc1cccc2c1OC(C)(C)C2)C(C)C	inactive
